HepG2 tox: counter-screen for TGF-b inhibitors: cytotoxicity in HepG2 cells; 0.76% of 410,000 active; HepG2 CAGA-GFP viability, ATP luminescence, 18 h; Potency, µM (titrated, usually from 46.1 µM), most hits filed as cytotoxic
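CellTiter-Glo luminescence gave cytotoxicity after 18 hours at 37 degrees C. The cells were HepG2 CAGA-GFP in 1% FBS DMEM, stimulated with 500 pg/mL TGF-beta after compound addition. %Activity was normalised to no-cell wells (complete cell-killing) and DMSO (no toxicity), and curves were fitted and classified.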
TDP1 cell CPT: growth inhibition of DT40 Tdp1-/-;hTDP1 cells with camptothecin (screen for TDP1 inhibitors). Potency, µM (series often up to 46.2 µM), hits mostly inhibitors. 12% of 420,000 active. AID 686979. chicken DT40 Tdp1-/-;hTDP1 cells + 20 nM CPT, ATP luminescence, 48 h; also: nearly all actives have a fitted effect of over 55% in size
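Chicken DT40 Tdp1-/- cells stably complemented with human TDP1 were seeded at 400 cells/well in medium containing 20 nM camptothecin, exposed to pin-transferred compounds, and grown at 37 °C for at least 48 hr. Viability was read as ATP luminescence.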
TGFb SMAD3 inh: TGF-b pathway inhibition; 1.2% of 410,000 active; HepG2 CAGA-GFP TGF-b/SMAD3 reporter, GFP fluorescence, 18 h; TGF-beta stimulated, 500 pg/mL final; Potency, µM (highest dose often 46.1 µM), most hits filed as inhibitors; also: nearly all actives have a fitted effect of over 65% in size
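Read-out: total well GFP (ex488/em500-530) summed from mean per-cell fluorescence. Cells: HEPG2 CAGA-GFP, 1% FBS DMEM, 18 h at 37 degrees C with 500 pg/mL final TGF-beta. Unstimulated wells served as the full-inhibition control; stimulated DMSO wells = 0%.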
TDP1 block: inhibitors of human tyrosyl-DNA phosphodiesterase TDP1. 0.28% of 350,000 active. recombinant TDP1, AlphaScreen DNA substrate cleavage. Potency, µM (doses to about 130 µM), usual class: inhibitors; also: nearly all actives have a fitted effect of over 40% in size
Target sequence (Q9NUW8 whole entry, looked up): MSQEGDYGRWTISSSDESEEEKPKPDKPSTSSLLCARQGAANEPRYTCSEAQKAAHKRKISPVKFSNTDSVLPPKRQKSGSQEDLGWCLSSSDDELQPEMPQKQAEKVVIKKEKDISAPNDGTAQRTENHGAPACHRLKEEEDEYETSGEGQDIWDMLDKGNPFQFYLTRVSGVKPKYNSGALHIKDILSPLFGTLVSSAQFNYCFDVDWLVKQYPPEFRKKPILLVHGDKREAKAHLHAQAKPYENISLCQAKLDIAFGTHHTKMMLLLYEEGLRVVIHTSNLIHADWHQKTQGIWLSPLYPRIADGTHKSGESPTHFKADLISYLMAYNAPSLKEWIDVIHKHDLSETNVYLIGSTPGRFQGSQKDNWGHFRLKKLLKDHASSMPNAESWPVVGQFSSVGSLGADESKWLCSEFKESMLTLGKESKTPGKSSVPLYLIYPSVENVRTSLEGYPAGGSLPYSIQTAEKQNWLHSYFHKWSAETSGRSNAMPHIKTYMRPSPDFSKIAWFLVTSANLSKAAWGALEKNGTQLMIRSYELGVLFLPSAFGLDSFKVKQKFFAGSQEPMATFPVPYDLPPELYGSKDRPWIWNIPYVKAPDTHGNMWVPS
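Tdp1 1 nM final; 15 min RT w/ cpd; substrate 15 nM, 5 min; beads 10 ug/ml, 10 min; AlphaScreen read. Neg ctrl: no enzyme.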
DT40 TDP1 no CPT: qHTS for Inhibitors of human tyrosyl-DNA phosphodiesterase 1 (TDP1): qHTS in cells in absence of CPT; AID 686978, 2013; 15% of 420,000 active; DT40 Tdp1-/- hTDP1 cells, no CPT, ATP luminescence, 48 h; Potency, µM (series often up to 46.2 µM), hits mostly inhibitors; also: nearly all actives have a fitted effect of over 55% in size
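No-CPT arm: Tdp1-/-;hTDP1 DT40 cells (400/well) plus compounds, incubated ≥48 hr at 37 °C. Readout CellTiter-Glo luminescence.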
IL-1B inflam inh: inhibitors of inflammasome signaling (IL-1 beta secretion); THP-1 LPS/ATP IL-1B secretion, AlphaLISA, 16 h; hits give low values; activity change, % at 57.5 µM; 4.7% of 360,000 active; in the data active = activity change below about -50%; inconclusive = mostly about -30% to -49%
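THP-1 cells pretreated 1 hr with compounds (up to 57.5 uM final), then stimulated with LPS (250 ng/mL final) plus ATP (1.25 mM final); secreted IL-1B measured by AlphaLISA after 16 hr, decreased signal indicating inhibition.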
Numbers stand for hits; – = inactive; ? = inconclusive; · = not tested or not shown; [ ] = remark or other dose. Most compounds without a hit are left out; they make up all but 18% or so of the library. Unless noted, calls follow the shape of the dose curve; as a rule, active = well fitted curve in the direction sought with a large enough effect; inconclusive = small, poorly fitted or top-dose-only effect, or another doubt; inactive = no such curve, though single readings can be large; an effect the other way counts as inactive or inconclusive.

SMILES	HepG2 tox	TDP1 cell CPT	TGFb SMAD3 inh	TDP1 block	DT40 TDP1 no CPT	IL-1B inflam inh
CCN1C(=O)[C@H]2[C@@H](c3ccc(-c4ccccc4)cc3)N3CCCC[C@@]3(C(=O)OC)[C@H]2C1=O	–	?	–	–	18.4µM	–
CC(=O)NC(c1ccccc1)c1nc(-c2ccccc2)cs1 (stereo unspecified)	–	?	–	·	–	–
CCC1=C(OC(=O)N(CC)CC)N2C(=O)OC(=NCCc3c[nH]c4ccccc34)[C@]2(Cc2ccccc2)[C@H]2C1=CC[C@H]1C(=O)N(C)C(=O)[C@H]12	–	?	?	–	?	-53
Cc1ccc(S(=O)(=O)NCC(C)n2nc(C)nc2C)cc1 (stereo unspecified)	–	–	–	–	–	–
N=c1ccn(Cc2cccc(Cl)c2)cc1	–	2.6µM	?	–	2.1µM	?
Cc1ccccc1NC(=O)CCn1nc(-c2ccc(Cl)cc2)c2ccccc2c1=O	–	?	?	–	–	·
COc1ccc(NC(=O)/C(C#N)=C\C=C\c2ccco2)cc1	–	8.2µM	?	–	2.9µM	–
Cc1ccc(C(=O)NC(=S)NNC(=O)c2ccc([N+](=O)[O-])cc2)cc1	–	?	–	·	15µM	–
COc1cc([C@@H]2c3cc4c(cc3[C@@H](O)[C@H]3COC(=O)[C@H]23)OCO4)cc(OC)c1O[Si](C)(C)C(C)(C)C	–	13µM	?	–	15µM	-88
Cc1ccc(Cl)c(OCC(=O)Nc2cccnc2)c1	–	–	–	–	–	?
Cc1ccc2c(CSc3nc4ccccc4c(=O)n3CCCO)cc(=O)oc2c1C	–	?	–	–	23.1µM	–
CC(=O)n1cc([C@@H]2C=C(C(=O)O)O[C@H](OCc3ccc(CO)cc3)C2)c2ccccc21	–	–	–	–	–	–
COc1ccccc1C(=O)NC(=O)COC(=O)c1cc[n+]([O-])cc1	–	–	–	·	–	–
O=C(NCc1nc2ccccc2n1Cc1ccccc1Cl)c1ccccc1	–	?	?	–	?	·
COCCCNC(=O)CCCn1c(=O)c2ccccc2n(CC(=O)Nc2ccc(C)cc2Cl)c1=O	–	–	?	–	–	·
COc1cccc(C2CC(c3ccccc3Cl)Nc3ncnn32)c1 (stereo unspecified)	–	26µM	–	·	?	?
COc1cc(/C=N/n2cnnc2)ccc1OC(=O)c1ccncc1	–	?	–	–	?	–
CN(CC(=O)Nc1ccc(F)cc1)C(=O)COC(=O)CNC(=O)c1ccc(Cl)cc1Cl	–	–	–	–	–	–
O=c1ccncn1C1OC(CO)C(O)C1O (stereo unspecified)	–	–	–	·	–	–
O=C(c1ccc(Cl)c(S(=O)(=O)N2CCOCC2)c1)N(c1ccccn1)C1CCCCC1	–	?	–	–	16µM	–
COc1ccc2nc(N3C(=O)C(O)=C(C(=O)c4ccco4)C3c3ccccc3OC)sc2c1 (stereo unspecified)	–	?	–	–	?	–
Cc1ccc2c(c1)C(O)(C1COC(C)(C)CC1=O)C(=O)N2C (stereo unspecified)	–	5.2µM	–	–	3.3µM	–
CCn1c(O)c(/C=C2\C=NN=C2c2ccc(C)cc2)sc1=S	–	–	–	–	–	–
COc1cc(CN2C[C@@H](CO)O[C@@H](n3cnc4c(NCc5ccncc5)ncnc43)C2)cc(OC)c1OC	–	–	–	·	–	–
CCSc1nc2c(c(=O)[nH]c(=O)n2C)n1C/C=C(/C)Cl	7.1µM	–	–	–	?	–
SMILES	HepG2 tox	TDP1 cell CPT	TGFb SMAD3 inh	TDP1 block	DT40 TDP1 no CPT	IL-1B inflam inh
CN(C)c1cccc(C(=O)Nc2cc(C(F)(F)F)ccc2-n2cnc3ccccc32)c1	–	–	–	–	–	–
CCc1ccccc1N=C1S/C(=C/c2ccccc2OCC(=O)N2CCOCC2)C(=O)N1C	–	?	?	–	?	-72
COc1ccccc1NC(=O)NCc1ccco1	–	–	–	–	?	-67.9
COc1ccc2sc(-c3ccc(S(C)(=O)=O)cc3)c(-c3ccc(SC)cc3)c2c1	–	26µM	–	–	?	–
CCc1ccc2c(c1)C(c1ccc([N+](=O)[O-])cc1)=NNC(c1ccc(Br)cc1)=N2	–	13µM	–	–	?	–
CCC(C)n1c(SC(C)C#N)nc2ccccc2c1=O (stereo unspecified)	–	?	–	–	23.1µM	–
CCc1ccc(NC(=O)COc2ccc(F)cc2C(=O)c2cnn(-c3ccccc3)c2)cc1	–	?	–	–	?	–
CN(C)c1cccc(S(=O)(=O)N2CCN(S(=O)(=O)c3ccc4c(c3)OCCO4)CC2)c1	·	·	·	–	·	·
CCOc1ccc(NC(=O)c2c(NCc3cccnc3)sc3c2CCC(C)C3)cc1 (stereo unspecified)	–	15µM	13µM	–	15µM	·
Cc1c(C)n(Cc2ccc(F)cc2)c2ccc(C(=O)NCCN3CCOCC3)cc12	–	?	?	–	16µM	–
COc1ccc(C(C)NC(=S)NCc2ccc(F)cc2)cc1 (stereo unspecified)	–	18µM	?	–	?	–
COc1ccc(-c2cc(CNS(=O)(=O)c3ccccc3)on2)cc1	–	–	–	–	?	–
O=C(CCN1C(=O)/C(=C/c2ccccc2F)SC1=S)Nc1cccnc1	–	?	–	–	–	–
COC(=O)[C@]1(CC(C)C)N[C@H](c2ccc(SC3CCCCC3)c(OC)c2)[C@@H]2C(=O)N(C)C(=O)[C@@H]21	–	?	–	–	18µM	?
CCOC(=O)CC(=O)Nc1ccsc1C(N)=O	–	–	–	–	–	–
CCOc1cc(C(=O)N2CCc3c([nH]c4ccccc34)C2c2ccccc2)cc(OCC)c1OCC (stereo unspecified)	–	6.5µM	–	–	5.8µM	·
C#CCN(C[C@@H]1[C@@H](OC(=O)NCCCCCC)[C@@H](OC(=O)NCCCCCC)Cn2c(=O)ccc(=O)n21)S(=O)(=O)c1ccc(C)cc1	6.3µM	4.6µM	6.3µM	·	3.3µM	-107
O=c1[nH]cnc2c1c(-c1ccccc1)cn2-c1ccc(Br)cc1	–	?	–	–	16µM	?
CCCS(=O)(=O)N1CCN=C1SCc1cccc(C)c1	–	?	–	–	?	–
